# Measurements reported in PubChem BioAssay (NCATS).
# Several values for one entry are separate records, joined by “and”; a condition that tells them apart may be missing. Identical values can stand only once. A number with no mark means an inactive call. Records with an inconclusive call do not appear. Activity calls are given as the source filed them. Unless noted, calls follow the shape of the dose curve; as a rule, active = well fitted inhibition curve with a large enough effect; inconclusive = small, poorly fitted or top-dose-only effect; inactive = flat fitted curve, though single readings scatter.
# System: astro (control astrocytes)
# Assay: Drug repurposing screens with cells derived from glioblastoma tumor samples (AID 1345199); also: nearly all actives have a fitted effect of over 40% in size; also: potency is read from the fitted curve at half-maximal effect; as to activity, negative = cell killing: % is scaled to controls: 0 for no effect and ±100 for the full control effect
# Details: viability, ATP luminescence, 48 h; series mostly up to 45.9 µM; activity, negative = cell killing: at the top concentration
# Summary of the method: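 Four patient lines of CD133+ GBM neurospheres were screened at several concentrations; hits were retested in those lines plus three slower-growing GBM lines, using 48-hour treatment and ATP-based viability.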
SMILES,"activity, negative = cell killing",Potency
CC(NC(C)(C)C)C(=O)c1cccc(Cl)c1 (stereo not given),-13.6%,
COP(=S)(OC)SCN1C(=O)c2ccccc2C1=O,-17.1%,
CC(C)NC(C)C,7.29%,
O=C(O)CCCc1ccc(N(CCCl)CCCl)cc1,-15.8%,
Clc1cccc(SC2CCNCC2)n1,,35.5 µM (active)
CCc1cc2c(s1)-n1c(C)nnc1CN=C2c1ccccc1Cl,-25.3%,
NC(=O)c1cc([N+](=O)[O-])cc([N+](=O)[O-])c1,-12.4%,
CN1CC[C@]23c4c5ccc(O)c4O[C@H]2[C@@H](O)C=C[C@H]3[C@H]1C5,-29.9% [at 91.6 µM],
NNc1ccccc1,-14.5%,
Nc1ccccc1,-0.126%,
CNCC(=O)c1ccc(O)c(O)c1,-21.1%,
COc1c2c(cc3c1OCO3)CCN(C)C2,-13.1% [at 21.2 µM],
CN1C(=O)CCS(=O)(=O)C1c1ccc(Cl)cc1 (stereo not given),,inactive
C[C@]12CC[C@@H]3c4ccc(OC(=O)N(CCCl)CCCl)cc4CC[C@H]3[C@@H]1CC[C@@H]2OP(=O)(O)O,,10 µM (active)
O=C1CN=C(c2ccccc2)c2cc([N+](=O)[O-])ccc2N1,-19.2%,
CC(Cc1ccccc1)NCCn1cnc2c1c(=O)n(C)c(=O)n2C (stereo not given),-15% [at 91.6 µM],
CCN[C@@H](C)Cc1ccccc1,-0.993% [at 108 µM],
CCC1(c2ccc(N)cc2)CCC(=O)NC1=O (stereo not given),-14.7%,
COc1cc(OC)c(OC)cc1C=O,1.14% [at 91.6 µM],
O=C(CCCN1CCC2(CC1)C(=O)NCN2c1ccccc1)c1ccc(F)cc1,-21.1%,
NCCc1ccc(O)cc1,-1.61%,
C=CCN1C[C@H](C)N([C@H](c2ccc(C(=O)N(CC)CC)cc2)c2cccc(OC)c2)C[C@H]1C,-18.1%,
[N-]=[N+]=CC(=O)OC[C@H](N)C(=O)O,-17.6%,
CC(C)N(CCC(C(N)=O)(c1ccccc1)c1ccccn1)C(C)C (stereo not given),-13.3%,
CN1CCC(O)(c2ccc(F)cc2)C(C(=O)c2ccc(F)cc2)C1 (stereo not given),-26.4%,
O=C1c2ccccc2C(=O)c2ccccc21,-11.2%,
COc1ccc2c3c1O[C@H]1[C@H](O)CC[C@H]4[C@@H](C2)N(C)CC[C@@]341,-12.6% [at 91.6 µM],

# Biological target: Nuclear receptor subfamily 1 group I member 2 (Rattus norvegicus) (UniProt Q9R1A7)
# Assay: qHTS assay for small molecule activators of the rat pregnane X receptor (rPXR) signaling pathway (AID 651751; call rule not given here; also: 0% is about no effect)
# Details: rPXR reporter cells, luciferase (One-Glo), 24 h
# Sequence of Nuclear receptor subfamily 1 group I member 2 (Rattus norvegicus) (Q9R1A7 whole entry, looked up): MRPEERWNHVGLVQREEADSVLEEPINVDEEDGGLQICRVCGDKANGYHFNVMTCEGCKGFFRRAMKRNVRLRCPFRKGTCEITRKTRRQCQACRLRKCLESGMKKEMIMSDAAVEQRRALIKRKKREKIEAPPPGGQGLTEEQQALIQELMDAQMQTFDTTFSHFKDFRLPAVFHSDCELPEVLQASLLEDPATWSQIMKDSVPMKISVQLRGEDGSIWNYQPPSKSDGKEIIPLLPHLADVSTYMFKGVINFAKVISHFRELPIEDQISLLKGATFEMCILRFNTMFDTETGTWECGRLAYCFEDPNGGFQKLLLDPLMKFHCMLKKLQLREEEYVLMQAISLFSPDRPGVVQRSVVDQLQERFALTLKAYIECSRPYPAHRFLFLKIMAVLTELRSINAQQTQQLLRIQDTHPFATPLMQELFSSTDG
row,SMILES,max response
1,COP(=S)(OC)SCN1C(=O)c2ccccc2C1=O,-5.41%
2,CC(C)NC(C)C,7.26%
3,O=C(O)CCCc1ccc(N(CCCl)CCCl)cc1,4.32% and -0.624%
4,Nc1ccccc1,-4.01%
5,COc1cc(OC)c(OC)cc1C=O,5.78%
6,Nc1nc(N)nc(NC2CC2)n1,2.97%
7,NCCc1ccc(O)cc1,0.0715%
8,[N-]=[N+]=CC(=O)OC[C@H](N)C(=O)O,-5.51%
9,CC(C)c1cccc(C(C)C)c1O,-2.57%
10,O=C1c2ccccc2C(=O)c2ccccc21,4.64%

# System: not listed separately
# Assay: qHTS assay for small molecule activators of the human pregnane X receptor (PXR) signaling pathway (AID 720659; call rule not given here; also: 0% is about no effect)
# Details: DPX-2 HepG2 CYP3A4-luciferase, 24 h; series mostly up to 92.3 µM; activation: at the top concentration
SMILES,activation [%],outcome
COP(=S)(OC)SCN1C(=O)c2ccccc2C1=O,1.69,
CC(C)NC(C)C,-10.9,
O=C(O)CCCc1ccc(N(CCCl)CCCl)cc1,,inactive
Nc1ccccc1,-9.88,
COc1cc(OC)c(OC)cc1C=O,-7.25,
Nc1nc(N)nc(NC2CC2)n1,7.67,
NCCc1ccc(O)cc1,-7.09,
[N-]=[N+]=CC(=O)OC[C@H](N)C(=O)O,-5.08,
